# Results: PubChem BioAssay
# Active and inactive are the calls of the source. Unless noted, the rule behind the calls is not given here.
# Tests used:
# [1] = A549 cell viability effects, profiling panel, calcein-AM fluorescence, 48 h, basal (AID 1162); conditions: higher = more signal; note: test concentration not given here
# [2] = adipocyte viability effects, profiling panel, cell-based, 3T3-L1 adipocytes, calcein-AM fluorescence, 48 h, basal (AID 1163); conditions: 3T3-L1 adipocytes viability, higher = more signal; note: test concentration not given here
# [3] = HepG2 cell viability effects, profiling panel, calcein-AM fluorescence, 48 h, basal (AID 1164); conditions: higher = more signal; note: test concentration not given here
# [4] = MM1S cell viability effects, profiling panel, calcein-AM fluorescence, 48 h, basal (AID 1165); conditions: higher = more signal;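 note: viability of MM1S multiple myeloma cells under basal unstimulated conditions; test concentration not given here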
# [5] = basal RPMI8226 viability, no added stimulus, profiling panel, cell-based, calcein-AM fluorescence, 48 h, PK04 Diversity Set (AID 1166); conditions: RPMI8226 myeloma viability, higher = more signal;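 note: cells grown under basal conditions without added stimulus; test concentration not given here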
# [6] = basal HepG2 mitochondrial membrane potential changes, profiling panel, cell-based, JC-1 fluorescence, 24 h, 100 nL compound (AID 1167); conditions: higher = more signal; note: test concentration not given here
# [7] = basal 3T3-L1 adipocyte mitochondrial potential changes, profiling panel, cell-based, JC-1 fluorescence, 3T3-L1 adipocytes, 24 h, 100 nL compound (AID 1168); conditions: JC-1 mitochondrial fluorescence, higher = more signal, called active from +8 up or from −8 down; note: test concentration not given here
# [8] = basal RPMI8226 mitochondrial membrane potential changes, profiling panel, cell-based, JC-1 fluorescence, 24 h, 100 nL compound (AID 1169); conditions: RPMI8226 myeloma, JC-1 mitochondrial potential fluorescence, higher = more signal; note: test concentration not given here
# [9] = basal MM1S mitochondrial membrane potential changes, profiling panel, cell-based, JC-1 fluorescence, 24 h, 100 nL compound (AID 1170); conditions: higher = more signal; note: test concentration not given here
# [10] = A549 lung cancer cell viability effects, profiling panel, resazurin fluorescence, 24 h, PK04 Diversity Set (AID 1171); conditions: higher = more signal, called active from +8 up or from −8 down; note: test concentration not given here
# [11] = HepG2 liver cancer cell viability effects, profiling panel, resazurin fluorescence, 24 h, PK04 Diversity Set (AID 1172); conditions: higher = more signal; note: test concentration not given here
# [12] = basal S. cerevisiae growth modulation, no modifier, primary screen, OD600, strain BY4716, 24 h, basal condition (AID 1173); conditions: OD600, 24 h, higher = more signal, called active from +8 up or from −8 down
# [13] = MM1S myeloma cell viability, profiling panel, resazurin fluorescence, basal, 24 h, PK04 Diversity Set (AID 1174); conditions: higher = more signal, called active from +8 up or from −8 down;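 note: MM1S multiple myeloma cell line; test concentration not given here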
# [14] = target: Dihydroorotate dehydrogenase (quinone), mitochondrial (Plasmodium falciparum (isolate 3D7)) (UniProt Q08210); test: PfDHODH enzyme inhibitors, primary screen, biochemical, C-terminal His tag, absorbance 600 nm (AID 1175); conditions: DCIP absorbance 600 nm, higher = more signal, called active from +8 up or from −8 down;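 note: recombinant parasite enzyme with a five histidine tag at its C terminus; test concentration not given here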
# Chain of Dihydroorotate dehydrogenase (quinone), mitochondrial (Plasmodium falciparum (isolate 3D7)) (Q08210 whole entry, looked up): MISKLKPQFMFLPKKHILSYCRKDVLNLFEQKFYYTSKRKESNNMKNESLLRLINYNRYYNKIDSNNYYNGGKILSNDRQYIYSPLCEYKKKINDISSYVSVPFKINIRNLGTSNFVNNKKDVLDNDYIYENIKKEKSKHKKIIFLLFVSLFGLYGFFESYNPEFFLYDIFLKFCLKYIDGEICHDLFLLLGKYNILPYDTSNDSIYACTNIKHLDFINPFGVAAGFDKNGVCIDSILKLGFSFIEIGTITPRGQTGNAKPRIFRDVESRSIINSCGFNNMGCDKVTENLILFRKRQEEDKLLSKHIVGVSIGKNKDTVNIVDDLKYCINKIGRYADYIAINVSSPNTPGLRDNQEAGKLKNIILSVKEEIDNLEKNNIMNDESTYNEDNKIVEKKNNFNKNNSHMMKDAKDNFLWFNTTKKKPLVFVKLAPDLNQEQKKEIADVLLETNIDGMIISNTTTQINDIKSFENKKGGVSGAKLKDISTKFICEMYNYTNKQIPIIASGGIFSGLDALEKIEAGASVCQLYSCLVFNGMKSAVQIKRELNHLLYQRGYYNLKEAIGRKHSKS
# [15] = P. aeruginosa biofilm formation inhibitors, primary screen, strain PAO1, LB-PBS medium, absorbance 600 nm (AID 1176); note: test concentration not given here; conditions: P. aeruginosa PAO1 growth/biofilm, A600, 12 h; higher = more signal
# [16] = S. cerevisiae RM11-1a growth modifiers, primary screen, strain RM11-1a, OD600, basal, 24 h (AID 1177); conditions: OD600, 24 h, higher = more signal, called active from +8 up or from −8 down;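 note: cultures grown under basal conditions with no added stressor; test concentration not given here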
# [17] = E. coli acrAB mutant growth effects, primary screen, E. coli filamentation inducers, strain DRC39, OD650, 24 h (AID 1178); conditions: higher = more signal, called active from +8 up or from −8 down;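 note: growth measured as culture turbidity by optical density at 650 nm; test concentration not given here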
# [18] = E. coli acrAB mutant growth effects, primary screen, E. coli filamentation inducers, strain DRC39, OD650, 48 h (AID 1179);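 note: screen aims at cell division blockers that make cells filament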; conditions: E. coli DRC39 delta-acrAB growth, higher = more signal, called active from +8 up or from −8 down
# [19] = RPMI8226 myeloma cell viability, profiling panel, resazurin fluorescence, basal, 24 h, PK04 Diversity Set (AID 1180); conditions: higher = more signal;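 note: RPMI8826 multiple myeloma cell line at 5000 cells per well; test concentration not given here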
# [20] = target: E3 ubiquitin-protein ligase XIAP (Homo sapiens) (UniProt P98170); test: XIAP binders, primary screen, biophysical, small-molecule microarray, fluorescence 635 nm (AID 1181); conditions: small-molecule microarray binding, higher = more signal;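 note: score merges 667 nm emission and signal to noise over triplicate slides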
# Chain of E3 ubiquitin-protein ligase XIAP (Homo sapiens) (P98170 whole entry, looked up): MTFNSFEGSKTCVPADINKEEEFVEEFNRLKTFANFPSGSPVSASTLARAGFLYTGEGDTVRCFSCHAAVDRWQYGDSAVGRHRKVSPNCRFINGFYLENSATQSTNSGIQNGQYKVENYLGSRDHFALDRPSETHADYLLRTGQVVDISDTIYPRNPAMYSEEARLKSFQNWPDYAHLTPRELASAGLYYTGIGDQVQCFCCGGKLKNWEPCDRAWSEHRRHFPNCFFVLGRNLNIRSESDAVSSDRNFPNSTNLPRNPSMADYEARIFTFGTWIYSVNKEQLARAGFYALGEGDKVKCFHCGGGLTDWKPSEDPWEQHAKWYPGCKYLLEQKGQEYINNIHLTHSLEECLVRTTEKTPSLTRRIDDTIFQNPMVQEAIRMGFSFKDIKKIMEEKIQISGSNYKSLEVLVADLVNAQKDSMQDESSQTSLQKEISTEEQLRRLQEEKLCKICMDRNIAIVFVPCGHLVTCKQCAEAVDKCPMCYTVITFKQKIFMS
Compound,z-score [1],z-score [2],z-score [3],z-score [4],z-score [5],z-score [6],z-score [7],z-score [8],z-score [9],z-score [10],z-score [11],z-score [12],z-score [13],composite z-score [14],z-score [15],z-score [16],z-score [17],z-score [18],z-score [19],composite z-score [20]
[N-]=[N+]=Nc1ccccc1C[C@]1(C(=O)N2CCCCC2)N=C(c2ccc(OCCCO)cc2)O[C@H]1c1ccccc1N=[N+]=[N-],-0.0955,0.164,-2.44,-3.54,-3.89,-0.599,-0.0935 (inactive),-1.09,-2.64,-0.909 (inactive),-0.776,-0.254 (inactive),-3.52 (inactive),0.584 (inactive),1.07 (inactive),0.975 (inactive),-0.125 (inactive),-0.319 (inactive),-4.29,0.0727
CCCCCN1CC=CC23O[C@@H]4C=CCCOC(=O)C4[C@H]2C(=O)N(CCCO)[C@@H]3C1=O (stereo not given in full),-0.55,0.133,-0.904,0.0357,-0.0158,-0.639,-0.361 (inactive),-0.606,0.00824,-0.0645 (inactive),0.457,-0.613 (inactive),0.435 (inactive),-1.36 (inactive),-0.289 (inactive),-0.126 (inactive),-0.761 (inactive),-0.251 (inactive),-0.0665,-0.162
CCCNC(=O)[C@@]1(c2ccc([N+](=O)[O-])cc2)CC(=O)N(CC23CC4CC(CC(C4)C2)C3)[C@@H]1c1ccc(CO)cc1I,-1.29,-0.738,-4.9,-3.81,-4.32,0.243,-0.0911 (inactive),-0.872,-2.18,-3.39 (inactive),-2.95,0.285 (inactive),-3.47 (inactive),0.286 (inactive),0.32 (inactive),1.34 (inactive),-0.643 (inactive),0.198 (inactive),-4.07,-0.0749
C=CCC(OC(C)=O)[C@@H]1[C@@H](N(Cc2cc3ccccc3o2)C(=O)c2ccc(-c3ccccc3)cc2)c2cc(OCCCO)ccc2N1C(=O)Cc1ccc2ccccc2c1 (stereo not given in full),0.809,0.778,1.48,0.372,-0.0122,1.64,-0.211 (inactive),-0.0273,0.293,0.483 (inactive),-0.795,0.692 (inactive),0.548 (inactive),0.22 (inactive),0.0793 (inactive),0.854 (inactive),1.15 (inactive),0.682 (inactive),1.13,-0.239
COc1c(C)cc(-c2cc3c(c(-c4ccccc4)n2)[Si](C(C)C)(C(C)C)O[C@H]3c2ccccc2)cc1C,-0.77,-0.11,-0.0094,-0.521,-1.98,-1.21,-1 (inactive),-0.016,-0.198,-0.0824 (inactive),-0.315,-0.0888 (inactive),-0.477 (inactive),-1.21 (inactive),0.161 (inactive),-1.33 (inactive),-0.102 (inactive),-0.446 (inactive),-0.327,-0.0186
C=C(C(=O)CC[C@@H](OC(=O)c1cccnc1)c1ccc(OCCO)cc1)C(C)C,-1.9,-1.63,-3.17,-3.39,-1.9,-0.959,-0.0274 (inactive),-0.304,-1.41,-1.34 (inactive),-0.706,-18.4 (active),-0.446 (inactive),-3.83 (inactive),0.907 (inactive),-22.2 (active),-0.706 (inactive),-0.694 (inactive),-1.56,-0.184
Cc1ccc(N2C(=O)c3ccccc3[C@@H](C(=O)NCC(C)C)[C@@H]2c2ccc(CO)cc2)nc1,0.593,-0.136,0.558,-0.0617,0.662,2.02,1.09 (inactive),-0.482,0.133,-0.613 (inactive),-0.324,0.0089 (inactive),0.439 (inactive),0.351 (inactive),0.348 (inactive),-0.746 (inactive),0.483 (inactive),0.603 (inactive),0.68,-0.148
CCCC[C@H]1C[C@@H]1[C@@H]1N(P(=O)(c2ccccc2)c2ccccc2)[C@](CO)(c2ccccc2)CC12CC2,-2.02,-0.0661,-1.96,-3.23,-4.69,-2.28,-0.732 (inactive),-0.868,-2.86,0.936 (inactive),-0.544,0.402 (inactive),-1.93 (inactive),-0.152 (inactive),0.411 (inactive),1.14 (inactive),0.0779 (inactive),-0.872 (inactive),-6.02,0.247
